These results are taken from PubChem BioAssay AID778 (Sanford-Burnham Center for Chemical Genomics, 2007).

Among all 96,000 compounds or so, about 20,000 (21%) were called active.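 Rule for the calls: active = CYP2C19 inhibition above a set limit at 5 µM in the primary screen (cut at about 50% in these data); inactive = the rest.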 A selection follows.

For the assay, the target named is Cytochrome P450 2C19 (Homo sapiens) (UniProt P33261). Briefly: blockers of cytochrome P450 2C19 activity – biochemical, luminescence, ADME assay, primary screen (AID 778).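 Note: plate controls were negative control wells for no effect and 2.5 mM tranylcypromine positive control for full effect.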 The settings on record: CYP2C19 Supersomes, luciferin-H EGE luminescence, 30 min; at 5 µM; stronger effect = higher value.
Chain of Cytochrome P450 2C19 (Homo sapiens) (P33261 whole entry, looked up): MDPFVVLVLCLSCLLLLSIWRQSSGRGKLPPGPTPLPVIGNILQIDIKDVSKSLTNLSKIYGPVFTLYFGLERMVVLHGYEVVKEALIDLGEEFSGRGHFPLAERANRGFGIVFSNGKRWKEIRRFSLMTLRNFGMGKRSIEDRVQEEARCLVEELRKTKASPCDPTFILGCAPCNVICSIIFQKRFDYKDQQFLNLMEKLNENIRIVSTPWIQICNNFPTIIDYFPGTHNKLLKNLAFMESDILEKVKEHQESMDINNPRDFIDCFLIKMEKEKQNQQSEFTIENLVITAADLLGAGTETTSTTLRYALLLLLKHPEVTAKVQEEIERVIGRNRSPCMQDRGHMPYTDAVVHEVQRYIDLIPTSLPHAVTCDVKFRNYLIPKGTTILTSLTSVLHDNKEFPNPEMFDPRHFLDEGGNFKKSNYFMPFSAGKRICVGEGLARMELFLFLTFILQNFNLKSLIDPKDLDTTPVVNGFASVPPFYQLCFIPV
One may read the inhibition as the change of the read-out against control, counted positive when it falls. For the compound `CCOC(=O)C1CCN(C(=O)COc2cc(C)c(Br)c(C)c2)CC1`, the inhibition is 86.3% (active).

Consider `CCC(C)c1ccc(O)c(/C=N/O)c1` (centres undefined), for which the inhibition was -21.8% (inactive). For `O=C1NC(c2ccncc2)Nc2sc3c(c21)CCCC3` (centres undefined) the value was 82.8% (active); for `O=C(CCSCCc1ccccn1)Nc1nccs1`, 82.6% (active). For `Cc1ccc(CCNC(=O)C2CCN(S(=O)(=O)N3CCCC3)CC2)cc1` the value was 12.2% (inactive); for `CC(C)(C)OC(=O)c1c(N)n(CCCN2CCCC2=O)c2nc3ccccc3nc12`, -3.9% (inactive); for `Cc1noc(C)c1C(=O)N(CC(=O)NC1CCCC1)Cc1ccccc1F`, -7.6% (inactive).

In the case of `CCCN(CCC)C(=O)C1c2ccccc2Oc2ccccc21`, the inhibition is 57.1% (active). For `Cc1ccc(Cn2c(NC(=O)c3ccco3)nc3ccccc32)cc1` the value was -9.7% (inactive).

As for `Cc1ccccc1Nc1nnc(C)c(=O)[nH]1`, the inhibition is 0.4% (inactive). The result for `COc1cc(/C=N\NC(=O)CNC(=O)c2cccc([N+](=O)[O-])c2)ccc1O` reads 23% (inactive). The result for `C=CCn1c(SCc2cc(C(=O)OC)c(C)o2)nnc1-c1ccncc1` reads 92.1% (active); that for `CCCCNc1nc2c(c(=O)[nH]c(=O)n2C)n1CCOc1ccccc1`, 28.9% (inactive); that for `Nc1nc2n(n1)C(c1ccco1)CC(c1ccc(Cl)c(Cl)c1)N2` (centres undefined), 31% (inactive). The result for `Cc1nc(C)c(C(=O)N(c2ccc(C)c(C)c2)C(C(=O)NCc2ccco2)c2ccccc2)s1` (centres undefined) reads 7.8% (inactive).

Turning to `Cc1ccc(N)cc1-n1c(C)ccc1C`, the inhibition is 23.2% (inactive). For `COC(=O)c1cc(Cl)c(NC(=O)c2ccco2)cc1OC` the value was 9.4% (inactive); for `CCOc1ccc(N(CC(=O)NCc2ccc(OC)cc2)S(=O)(=O)c2c(C)noc2C)cc1`, 15.3% (inactive). As for `O=C1NC(c2cc3c(cc2Cl)OCO3)Oc2ccccc21` (centres undefined), the inhibition was 55.5% (active).

On to `O=C(OC(C(=O)NC1CCCC1)c1ccc(F)cc1)c1ccno1` (centres undefined), for which the inhibition is 8.1% (inactive). For `O=C(NCc1ccco1)C1CCCN(S(=O)(=O)c2cccc3nonc23)C1` (centres undefined) the value was 18.2% (inactive); for `COCCCNC(=O)Cn1cc(C(=O)C2CC2)c2ccccc21`, 32.1% (inactive). As for `COc1ccc(NC(=O)Nc2ccc3nsnc3c2)cc1`, the inhibition was 20.3% (inactive). For the compound `O=C(CN1CCN(C(=O)c2cccc(F)c2)CC1)Nc1ccccc1F`, the inhibition was 42.8% (inactive). Consider `CC(C)c1nc(-c2ccccn2)no1`, for which the inhibition was -3.1% (inactive).

Regarding `Cc1cccc(N(CC(=O)N=Nc2c(O)[nH]c3ccccc23)S(C)(=O)=O)c1C`, the inhibition was 33.6% (inactive). The result for `FC(F)(F)c1nnc2sc(-c3ccco3)nn12` reads 10.3% (inactive); that for `COCCn1c(=O)[nH]c2cc(C(=O)NCc3cccnc3)ccc2c1=O`, 3.1% (inactive); that for `C=C(C)COc1ccc(-c2n[nH]c(C)c2-c2ccccc2OC)c(O)c1`, 43.5% (inactive). In the case of `CCn1c(SCC(=O)Nc2ccc(S(=O)(=O)Nc3onc(C)c3C)cc2)nnc1-c1ccccc1`, the inhibition is 16.5% (inactive). The result for `O=C(CN1C(=O)C2C3C=CC(C3)C2C1=O)NCCc1ccccc1Cl` (centres undefined) reads 23.5% (inactive); that for `CC1=C(C(=O)Nc2ccccc2)C(c2ccco2)C(C#N)=C(SCC(N)=O)N1` (centres undefined), 2.2% (inactive); that for `Clc1cccc(N=C2NN=C(c3ccc4c(c3)OCCO4)CS2)c1`, 24.7% (inactive).

On to `Cc1cccc(N2CCN(C(c3ccccc3)c3nnnn3CC3CCCO3)CC2)c1C` (centres undefined), for which the inhibition was 12.7% (inactive).

For `O=C(NCc1ccccc1)[C@@H]1CSC2c3ccccc3C(=O)N21` (some centres undefined), the inhibition is 81.2% (active). For `CCC(=NC1CC(C)(C)NC(C)(C)C1)C1=C(O)CC(C)(C)CC1=O` the value was 3.6% (inactive); for `CSc1nc(C)nc2c1c(=O)n(C)c(=O)n2C`, -8.7% (inactive). The result for `O=C1c2ccccc2-c2ncnc3c(N4CCOCC4)cc(N4CCOCC4)c1c23` reads 29.6% (inactive); that for `Cn1c(=O)c2c(nc(OCc3cccnc3)n2Cc2ccccc2)n(C)c1=O`, 16.8% (inactive). The result for `O=C(CSc1nnc(-c2ccco2)n1CC1CCCO1)c1ccccc1` (centres undefined) reads 70.4% (active).

Regarding `CCCCCCOC(=O)NCC(O)c1ccccc1` (centres undefined), the inhibition was 23.3% (inactive). Consider `O=C(COc1ccc2c3c(c(=O)oc2c1)CCC3)NC1CCCCC1`, for which the inhibition was 54.4% (active). As to `Cc1cc(=O)oc(C)c1C(=O)Nc1cnc2ccccc2c1`, the inhibition was 0.8% (inactive).

With `CCOC(=O)c1[nH]c2c(c1C)C(=O)CC(c1ccc(N(C)C)cc1)C2` (centres undefined), the inhibition is 6.7% (inactive). The result for `CCOc1cc(N2CCOCC2)c(OCC)cc1NC(=O)COC(=O)[C@H](Cc1c[nH]c2ccccc12)NC(C)=O` reads -4.2% (inactive). The result for `COCCn1nnnc1C(c1ccccc1Cl)N1CCN(c2ccccc2OC)CC1` (centres undefined) reads 54% (active). For `COc1ccc(N2C(=O)CCC(C(=O)N(C)C3CCCCC3)C2c2ccc(OC)c(OC)c2)cc1` (centres undefined) the value was 20.3% (inactive); for `CS(=O)(=O)NCc1ccc(C(=O)NCc2ccccc2)cc1`, -8.4% (inactive). On to `CC(C)C(=O)Nc1nnc(Sc2ccc(N(C)C)cc2)s1`, for which the inhibition was 47.8% (inactive).

`COc1ccc(C2C(C(=O)N3CCN(c4ccc(OC)cc4)CC3)c3ccccc3C(=O)N2C)cc1` (centres undefined): the inhibition was 2.6% (inactive). For `O=C(Nc1ccc(S(=O)(=O)N2CCCC2)cc1Cl)C1=COCCO1` the value was 16.2% (inactive); for `CCN(CC)C(=O)CSc1nnc(-c2ccc(S(=O)(=O)NCc3ccccc3Cl)cc2)o1`, 65.4% (active); for `COc1ccccc1-n1cnc2cc(C(=O)NCC3CCCO3)ccc21` (centres undefined), 13.8% (inactive). In the case of `Cc1ccc(S(=O)(=O)NCCSC(C)(C)C)cc1`, the inhibition is 11.6% (inactive). For `COc1ccc(CCNC(=O)c2ccco2)cc1` the value was 55.3% (active); for `Cc1c(NC(=O)CSc2cccc3cccnc23)c(=O)n(-c2ccccc2)n1C`, -13.9% (inactive). The result for `CCOCCCNS(=O)(=O)Cc1ccccc1` reads 42.5% (inactive); that for `O=C(Cc1ccc(F)cc1)NC1CCCC1`, 43.4% (inactive); that for `CN(C)/C(CN1CCCCC1)=C1\N=C(c2ccccc2)OC1=O`, 63.8% (active). For `O=C(Cn1cnc2c(cnn2-c2ccccc2)c1=O)NCc1ccccc1` the value was -10.8% (inactive). For `COCCn1c(-c2ccc(OC)c(OC)c2)nc2ccccc21`, the inhibition is 0.9% (inactive).

For `COc1cc(C(=O)Nc2oc(-c3ccccc3)c(-c3ccccc3)c2C#N)cc(OC)c1OC`, the inhibition is 27.1% (inactive). The result for `NC(=O)c1ncc(C(F)(F)F)cc1Oc1ccc(F)cc1` reads 31.9% (inactive); that for `Cc1ccc(Oc2ccc3c(c2)C(=O)N(c2cccc4cccnc24)C3=O)cc1`, -1.5% (inactive).
